Bioassay records from PubChem BioAssay.
HttQ103 aggreg – inhibitors of mutant huntingtin aggregate formation in PC12 cells. PC12 HttQ103-GFP aggregates, Acumen cytometry, 40 h. Potency, µM (top dose mostly 46.1 µM), most hits filed as inhibitors. hit rate 1.1% among 220,000; active = well fitted curve in the direction sought with a large enough effect; inconclusive = small, poorly fitted or top-dose-only effect, or another doubt; inactive = no such curve, though single readings can be large; an effect the other way counts as inactive or inconclusive; also: nearly all actives have a fitted effect of over 60% in size
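Using laser scanning cytometry, GFP-positive aggregates were counted after lysis of PC12 cells induced with 100 nM tebufenozide to express HTT exon 1 Q103–GFP. Compounds were tested in titration.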
LMNA splice mod – modulators of lamin A splicing | HeLa LMNA splicing GFP/RFP minigene ratio, 48 h | Potency, µM (top dose mostly 46.1 µM), usual class: inhibitors | hit rate 0.01% among 200,000 | AID 1487; active = well fitted inhibition curve with a large enough effect in the signal ratio, with a control signal flat, not every such curve was filed as active; inconclusive = small, poorly fitted or top-dose-only effect, or effect the other way, or a change in a side signal; the % refers to the signal ratio
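S3 HeLa stable clones carrying a lamin A-EGFP splicing minigene plus DsRed2 were seeded at 600 cells/well in Opti-MEM with 2% FBS, pin-dosed and incubated 48 h at 37°C. Acumen cytometry (488 nm) gave the GFP/RFP total-intensity ratio.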
KDM4E inh – inhibitors of human JMJD2E histone demethylase; AID 2147; hit rate 1.6% among 230,000; B2RXH2; Potency, µM (top dose mostly 57.1 µM), usual class: inhibitors; JMJD2E catalytic domain, FDH-coupled NADH fluorescence (FDH is formaldehyde dehydrogenase); also: nearly all actives have a fitted effect of over 50% in size
HPGD inh – blocks human HPGD enzyme activity; purified HPGD, NADH fluorescence kinetic, PGE2 substrate; hit rate 4.3% among 150,000; Potency, µM, hits mostly inhibitors; AID 894
Target sequence (P15428 whole entry, looked up): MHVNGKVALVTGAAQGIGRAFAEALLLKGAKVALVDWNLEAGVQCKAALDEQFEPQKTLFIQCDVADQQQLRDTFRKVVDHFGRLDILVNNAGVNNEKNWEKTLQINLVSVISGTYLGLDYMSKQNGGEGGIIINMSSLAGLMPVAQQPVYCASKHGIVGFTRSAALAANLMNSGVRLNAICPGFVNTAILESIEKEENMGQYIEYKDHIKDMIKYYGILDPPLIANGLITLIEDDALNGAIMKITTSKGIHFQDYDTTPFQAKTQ
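NADH formation kinetics: reaction with 30 uM PGE2 and 1 mM NAD+ (final), 20 nM enzyme, Tris-HCl pH 8 with Tween 20, after 15 min compound preincubation at room temperature. Fluorescence change, last versus first of five reads.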
HTT cytoprotect – protects HTT-Q103 PC12 cells, measured by ATP. PC12 HTT-Q103 induced, cytoprotection, ATP luminescence, 40 h. Potency, µM (doses to about 56.4 µM), most hits filed as activators. hit rate 0.14% among 230,000; active = well fitted curve in the direction sought with a large enough effect; inconclusive = small, poorly fitted or top-dose-only effect, or another doubt; inactive = no such curve, though single readings can be large; an effect the other way counts as inactive or inconclusive; also: nearly all actives have a fitted effect of over 45% in size
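PC12 cells with ecdysone-inducible HTT exon 1 Q103-GFP, induced with 100 nM tebufenozide and co-treated with library compounds in a dose series (1536-well, 1500 cells/well). Cytoprotection read as ATP content by ATPlite luminescence.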
ALDH1A1 inh – blocks purified human ALDH1A1 activity | P00352 | Purified ALDH1A1, NADH fluorescence, propionaldehyde substrate | Potency, µM (top dose mostly 75.3 µM), usual class: inhibitors | hit rate 7.3% among 220,000
Numbers stand for hits; ! = repeats disagree; [ ] = dose if it differs, or a comment. Most compounds without a hit are left out; they make up all but 9.2% or so of the library. Unless noted, calls follow the shape of the dose curve; as a rule, active = well fitted inhibition curve with a large enough effect (not every such curve was filed as active); inconclusive = small, poorly fitted or top-dose-only effect, or another doubt; inactive = no such curve, though single readings can be large or run the other way.

Results for CCOC(=O)c1sc(=S)n(-c2ccccc2Cl)c1SC ?
HttQ103 aggreg: inactive; LMNA splice mod: inconclusive; KDM4E inh: inactive; HPGD inh: 18µM; HTT cytoprotect: inactive; ALDH1A1 inh: 18µM

How did COC(=O)C1=C(C(=O)OC)[C@@H]2N(Cc3ccccc3)c3ccccc3[C@@]23C[C@@H](C(=O)OC)N(S(=O)(=O)c2c(C)noc2C)C3=N1 do in these assays?
LMNA splice mod: inactive[9.22 µM]; KDM4E inh: inactive[11.4 µM]; HPGD inh: inactive; HTT cytoprotect: inactive[10 µM]; ALDH1A1 inh: inactive[13.5 µM]

What do the screens show for `CN(C)c1nc(Nc2ccccc2)nc(N(C)C)n1`?
HttQ103 aggreg: inactive; LMNA splice mod: inactive; KDM4E inh: inactive; HPGD inh: inactive; HTT cytoprotect: inactive; ALDH1A1 inh: inconclusive

How did Cc1ccc(NC(=O)Cn2c(=O)cnc3ccccc32)cc1S(=O)(=O)N(C)C do in these assays?
HttQ103 aggreg: inactive; LMNA splice mod: inconclusive; KDM4E inh: inconclusive; HPGD inh: inactive; HTT cytoprotect: inactive[1.9 µM]; ALDH1A1 inh: 14µM

Results for CC(=C\C(=O)O)/C(=C\c1cccc2ccccc12)C(=O)O ?
HttQ103 aggreg: inactive[9.22 µM]; KDM4E inh: inconclusive; HTT cytoprotect: inactive[10 µM]

How did COCC(C)n1c(C)cc(C(=O)COC(=O)c2ccc(N3CCCC3=O)cc2)c1C (stereo not given) do in these assays?
HttQ103 aggreg: inactive; LMNA splice mod: inactive; KDM4E inh: inactive; HPGD inh: inactive; HTT cytoprotect: inactive; ALDH1A1 inh: 25µM

How did Cc1cc(C)c(C#N)c(SCC(=O)N2CCCCC2)n1 do in these assays?
HttQ103 aggreg: inactive; LMNA splice mod: inactive; KDM4E inh: inactive; HPGD inh: inactive; HTT cytoprotect: inactive[10 µM]; ALDH1A1 inh: 13µM

Results for CC(=O)N1CCN(C(=S)c2ccc(N(C)C)cc2)CC1 ?
HttQ103 aggreg: inactive; LMNA splice mod: inconclusive; KDM4E inh: inactive; HPGD inh: 20µM; HTT cytoprotect: inactive; ALDH1A1 inh: 8.9µM

Results for O=C(CN(Cc1ccco1)C(=O)CNS(=O)(=O)c1ccc(F)cc1)NCCc1ccccc1 ?
HttQ103 aggreg: inactive; LMNA splice mod: inactive; KDM4E inh: inactive; HPGD inh: inactive; HTT cytoprotect: inactive; ALDH1A1 inh: inactive

What do the screens show for `C=CCn1c(C)cc(C(=O)COc2ccc(S(=O)(=O)N3CCCC3)cc2[N+](=O)[O-])c1C`?
HttQ103 aggreg: inactive; LMNA splice mod: inactive; KDM4E inh: inactive; HPGD inh: inactive; HTT cytoprotect: inactive[10 µM]; ALDH1A1 inh: 5µM

What do the screens show for `NC(=O)C1CC2(NC(=O)NC2=O)c2cc(F)ccc2O1` (stereo not given)?
HttQ103 aggreg: inactive; HTT cytoprotect: inactive

Results for COC(C[C@H]1O[C@H]1C(=O)COCc1ccccc1)OC ?
HttQ103 aggreg: inactive[9.22 µM]; KDM4E inh: inactive; HTT cytoprotect: inactive[10 µM]

What do the screens show for `Cc1cccc(-n2c(C)cc(/C=N\NC(=O)c3ccco3)c2C)c1`?
HttQ103 aggreg: inactive; LMNA splice mod: inactive; KDM4E inh: inactive; HTT cytoprotect: inactive; ALDH1A1 inh: inconclusive

Results for CCN1C(=O)/C(=C\C(=O)c2cccs2)c2cc(Br)ccc21 ?
HttQ103 aggreg: inactive; LMNA splice mod: inactive; KDM4E inh: inactive; ALDH1A1 inh: 11µM

What do the screens show for `O=C(Cn1ncc(Cl)c(Cl)c1=O)N1CCN(Cc2ccccc2)CC1`?
HttQ103 aggreg: inconclusive; LMNA splice mod: inconclusive; KDM4E inh: inactive; HTT cytoprotect: inactive[10 µM]; ALDH1A1 inh: 28µM

What do the screens show for `Cn1nc(C(F)(F)F)c(-c2cccc(C(F)(F)F)c2)c1NC(=O)CSCC(=O)O`?
HttQ103 aggreg: inactive[9.22 µM]; KDM4E inh: inactive; HTT cytoprotect: inactive[10 µM]

Results for O=C(COc1cccc2c1CCN(Cc1ccccc1)C2=O)NCc1ccco1 ?
HttQ103 aggreg: inactive; LMNA splice mod: inactive; KDM4E inh: inactive; HPGD inh: inactive; HTT cytoprotect: inactive[10 µM]; ALDH1A1 inh: 20µM

What do the screens show for `Cc1ccc(C(=O)Nc2sc(C)c(-c3ccccc3)c2C(N)=O)cc1[N+](=O)[O-]`?
HttQ103 aggreg: inactive; LMNA splice mod: inactive; KDM4E inh: inactive; HPGD inh: 25.1µM; HTT cytoprotect: inactive; ALDH1A1 inh: 10µM

What do the screens show for `COC/C=C/C1=CC2=CC(=O)C(C)(OC(=O)c3cnc4ccccc4n3)C(=O)C2=CN1CCc1ccccn1` (stereo not given)?
LMNA splice mod: inactive[9.22 µM]; KDM4E inh: inactive[11.4 µM]; HPGD inh: inactive; HTT cytoprotect: inactive[10 µM]; ALDH1A1 inh: inactive[13.5 µM]
